# PubChem BioAssay (NCATS)
# Several values for one entry are separate records, joined by “and”; a condition that tells them apart may be missing. Equal values may be shown once. Values without a mark were called inactive. Results filed as inconclusive are left out. A call without a number means that no potency is given here. Activity calls are given as the source filed them. Unless noted, the call rests on the fitted dose curve; in most records, active means well fitted curve in the direction sought with a large enough effect; inconclusive means small, poorly fitted or top-dose-only effect, or another doubt; inactive means no such curve, though single readings can be large; an effect the other way counts as inactive or inconclusive.
# Assays:
# [1] = biological target: Cytochrome P450 3A4 (Homo sapiens) (UniProt P08684); test: qHTS Assay for Inhibitors and Substrates of Cytochrome P450 3A4 (AID 884); further: nearly all actives have a fitted effect of over 50% in size
# Procedure, shortened: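 Luminescent readout of luciferin produced by CYP3A4 (20 nM) dealkylation of Luciferin-PPXE, 25 uM (its KM). NADPH-driven reaction ran 60 min at RT after 10 min compound preincubation; data scaled to 57 uM ketoconazole as 100% inhibition.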
# [2] = Cellular Toxicity (caspase-3) BJ (AID 658); details: Potency: caspase-3 activation
# Procedure, shortened: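 qHTS, BJ fibroblasts, 1000 cells/well; 5 hr preincubation, 16 hr compound, 37 °C; Caspase-Glo 3/7 reagent, 1 hr RT; luminescence. DMSO = 0%, 10 uM staurosporine = 100%. Hill-equation AC50.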
# [3] = Cellular Toxicity (caspase-3) MRC-5 (AID 659); details: Potency: caspase-3 activation
# Procedure, shortened: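 MRC-5 fibroblasts, 1500/well; 16 h cpd, 37 °C; Caspase-Glo 3/7, 1 h RT; lumi read. Norm: DMSO = 0%, 10 uM staurosporine = 100%. Hill-fit AC50 from qHTS conc-response.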
# [4] = Cellular Toxicity (caspase-3) SK-N-SH (AID 661)
# Procedure, shortened: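 Cells were seeded and incubated 5 hr at 37 °C, dosed with compound over a concentration range for 16 hr, then given Caspase-Glo 3/7 reagent for 1 hr at room temperature before luminescence reading.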
# [5] = Cellular Toxicity (caspase-3) H-4-II-E (AID 663); details: H-4-II-E rat hepatoma, scaled: DMSO 0%, 100 µM tamoxifen 100%; at 92.2 µM (top of the series);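 further: cells exposed to compound for 16 hr before readout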
# Procedure, shortened: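 H-4-II-E rat hepatoma, 1500 cells/well, 5 hr settle at 37 °C; compound 16 hr, 37 °C, complete medium; Caspase-Glo 3/7, 20 min RT; luminescence. DMSO = 0%, 100 uM tamoxifen = 100%; Hill-equation AC50.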
# [6] = Cellular Toxicity (caspase-3) Hek293 (AID 664); details: HEK293 caspase-3 activation, DMSO = 0%, 100 µM tamoxifen = 100%; at 92.2 µM (top of the series);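 further: cells exposed to compound for 16 h at 37 °C before readout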
# Procedure, shortened: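 qHTS, HEK293 (human embryonic kidney), 16 h cpd exposure in complete medium. Caspase-3/7 activation = luminescence increase; normalized to DMSO/100 uM tamoxifen; Hill-fit AC50.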
# [7] = Cellular Toxicity (caspase-3) N2a (AID 665);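 further: compound exposure lasted 16 h at 37 °C before readout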
# Procedure, shortened: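 Caspase-3/7 activation, measured as increased luminescence from aminoluciferin release, is quantified in mouse N2a cells exposed to compounds for 16 h. Values are normalized to DMSO and 10 uM staurosporine, with AC50 derived by Hill modelling.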
# [8] = Cellular Toxicity (caspase-3) NIH 3T3 (AID 666)
# Procedure, shortened: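 Cells were plated at 1000 per well and incubated 5 hr at 37°C, then compound was added for 16 hr. Caspase-Glo 3/7 reagent followed for 20 min at room temperature before luminescence was read.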
# [9] = Cellular Toxicity (caspase-3) Renal Proximal Tubule (AID 667); details: Potency: caspase-3 activation;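 further: cells exposed to compound for 16 hours at 37 °C before detection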
# Procedure, shortened: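 Caspase-Glo 3/7 read-out, rat primary kidney proximal tubule cells. Compound exposure 16 h, 37 °C; detection after 1 h at RT. Activity scaled to DMSO and 10 uM staurosporine.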
# [10] = Confirmation and Secondary Assay for Modulators of Hemoglobin Beta Chain Splicing at IVS2 654 locus (AID 910);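 further: HeLa cells stably carrying EGFP split by mutant beta-globin IVS2-654 intron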
# Procedure, shortened: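 HeLa cells stably expressing EGFP interrupted by β-globin IVS2-654 intron, seeded overnight in Opti-MEM/2% FCS, then treated 2 days at 37 °C. Restored splicing read as total peak GFP intensity per well by laser scanning cytometry (488 nm excitation, 500–520 nm emission); 500 nM antisense PNA as control.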
# [11] = Cell Viability - LYMP2-001 (AID 921);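 further: cells exposed to compound for 24 h at 37 °C; nearly all actives have a fitted effect of over 70% in size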
# Procedure, shortened: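 A lymphoblastoid cell line of human origin was treated with library compounds across a concentration series for 24 hours, and viable cell number was estimated from ATP-driven luciferase light output. Hill modeling gave AC50.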
# [12] = Confirmation and Secondary Assay for Modulators of Hemoglobin Beta Chain Splicing at IVS2 705 locus (AID 930);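 further: HeLa cells stably expressing the EGFP-705 splicing reporter; GFP fluorescence per well restored by corrected splicing of the IVS2-705 intron in EGFP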
# Procedure, shortened: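 Assay measures total GFP intensity per well in HeLa EGFP-705 cells after 2 days with compound; mis-splicing normally truncates EGFP, so fluorescence indicates corrected splicing.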
# [13] = biological target: Cytochrome P450 2C9 (Homo sapiens) (UniProt P11712); test: qHTS Assay for Inhibitors and Substrates of Cytochrome P450 2C9 (AID 883); further: nearly all actives have a fitted effect of over 60% in size
# Procedure, shortened: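 Signal: luciferase luminescence reporting luciferin produced by CYP2C9. Conditions: 10nM enzyme, Luciferin-H 100uM at KM, 25mM KPO4, 37C, 60 min NADPH-driven reaction. Reference: 57uM sulphaphenazole as 100% inhibition.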
# [14] = qHTS Assay for Identification of Small Molecule Agonists for Hypoxia Response Element Signaling Pathway (AID 914; active means well fitted activation curve with a large enough effect in the signal ratio, with a control signal flat, not every such curve was filed as active; the % refers to the signal ratio); details: ME-180 (cervical carcinoma) HRE-bla reporter, beta-lactamase ratio, CoCl2, 17 h; stronger effect = higher value
# Procedure, shortened: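 Compounds in a titration series were added to ME-180 reporter cells alongside an EC50 level of CoCl2. After 17 hours, beta-lactamase activity was read as the 460nm/530nm emission ratio of CCF4, giving AC50 values.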
# [15] = biological target: Cytochrome P450 3A4 (Homo sapiens) (UniProt P08684); test: qHTS Assay for Activators of Cytochrome P450 3A4 (AID 885); further: nearly all actives have a fitted effect of over 65% in size
# Procedure, shortened: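 Luminescent readout of luciferin formed from 25 uM Luciferin-PPXE (KM level) by 20 nM CYP3A4 in 200 mM KPO4, with 60 min NADPH-driven reaction at room temperature after 10 min compound exposure. Ketoconazole (57 uM) defined 100% inhibition.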
# [16] = biological target: Cytochrome P450 2D6 (Homo sapiens) (UniProt P10635); test: qHTS Assay for Inhibitors and Substrates of Cytochrome P450 2D6 (AID 891); further: potency means the concentration at half of the fitted maximal effect; nearly all actives have a fitted effect of over 60% in size
# Procedure, shortened: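 Luminescent read-out of luciferin formed by 5 nM human CYP2D6 demethylating 30 uM Luciferin-ME EGE (Km level) over 60 min at room temperature after NADPH regeneration addition. Data normalized to full inhibition by 1.43 uM quinidine.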
# Chain of Cytochrome P450 3A4 (Homo sapiens) (P08684 whole entry, looked up): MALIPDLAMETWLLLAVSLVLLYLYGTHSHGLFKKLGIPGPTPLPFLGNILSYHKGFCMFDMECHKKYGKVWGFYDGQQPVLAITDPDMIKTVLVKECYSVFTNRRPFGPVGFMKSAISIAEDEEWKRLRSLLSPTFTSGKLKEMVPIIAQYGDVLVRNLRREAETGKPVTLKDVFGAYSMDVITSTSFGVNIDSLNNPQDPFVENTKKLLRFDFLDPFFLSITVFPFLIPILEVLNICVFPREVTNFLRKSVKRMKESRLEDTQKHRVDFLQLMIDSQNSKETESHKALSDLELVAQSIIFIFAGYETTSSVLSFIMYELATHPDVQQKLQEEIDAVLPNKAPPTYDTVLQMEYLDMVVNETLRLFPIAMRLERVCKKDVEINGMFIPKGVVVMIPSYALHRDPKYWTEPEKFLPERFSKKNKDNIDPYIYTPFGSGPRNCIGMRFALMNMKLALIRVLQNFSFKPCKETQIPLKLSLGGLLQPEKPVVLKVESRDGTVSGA
# Chain of Cytochrome P450 2C9 (Homo sapiens) (P11712 whole entry, looked up): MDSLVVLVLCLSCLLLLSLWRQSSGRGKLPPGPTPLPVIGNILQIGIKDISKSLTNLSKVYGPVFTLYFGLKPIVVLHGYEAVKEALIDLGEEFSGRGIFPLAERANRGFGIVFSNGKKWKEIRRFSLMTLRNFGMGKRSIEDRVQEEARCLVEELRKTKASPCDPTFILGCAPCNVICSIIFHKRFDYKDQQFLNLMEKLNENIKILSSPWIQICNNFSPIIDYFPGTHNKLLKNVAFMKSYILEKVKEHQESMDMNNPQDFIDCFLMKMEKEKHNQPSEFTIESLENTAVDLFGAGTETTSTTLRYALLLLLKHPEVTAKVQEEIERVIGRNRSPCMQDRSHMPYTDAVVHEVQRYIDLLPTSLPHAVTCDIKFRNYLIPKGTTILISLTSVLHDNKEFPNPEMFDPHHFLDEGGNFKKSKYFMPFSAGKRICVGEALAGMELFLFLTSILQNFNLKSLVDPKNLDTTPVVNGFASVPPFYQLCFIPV
# Chain of Cytochrome P450 2D6 (Homo sapiens) (P10635 whole entry, looked up): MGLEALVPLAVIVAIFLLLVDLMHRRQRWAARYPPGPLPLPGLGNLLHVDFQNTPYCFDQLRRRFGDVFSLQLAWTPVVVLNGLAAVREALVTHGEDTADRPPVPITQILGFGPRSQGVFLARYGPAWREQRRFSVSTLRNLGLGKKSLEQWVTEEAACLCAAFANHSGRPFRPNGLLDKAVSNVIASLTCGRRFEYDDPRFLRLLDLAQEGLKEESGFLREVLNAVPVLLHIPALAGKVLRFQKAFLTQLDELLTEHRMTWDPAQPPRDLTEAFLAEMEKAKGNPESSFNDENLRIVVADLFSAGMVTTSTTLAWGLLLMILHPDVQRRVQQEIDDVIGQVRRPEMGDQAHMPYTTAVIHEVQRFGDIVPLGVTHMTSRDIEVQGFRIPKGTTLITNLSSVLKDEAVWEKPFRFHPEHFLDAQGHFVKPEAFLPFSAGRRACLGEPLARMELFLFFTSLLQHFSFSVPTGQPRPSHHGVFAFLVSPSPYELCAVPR
Compound,outcome [1],Potency [2],Potency [3],Potency [4],caspase-3 activation [5] [%],caspase-3 activation [6] [%],outcome [7],Potency [8],Potency [9],Potency [10],Potency [11],Potency [12],outcome [13],activation [14],outcome [15],Potency [16]
CCc1c2c(nc3ccc(OC(=O)N4CCC(N5CCCCC5)CC4)cc13)-c1cc3c(c(=O)n1C2)COC(=O)[C@]3(O)CC,inactive,–,–,–,–,–,–,–,–,–,–,–,–,–,–,–
Cc1cc(NS(=O)(=O)c2ccc(N)cc2)no1,–,inactive,inactive,inactive,0.0786,1.7,inactive,inactive,inactive,inactive,inactive,inactive,–,–,–,–
C[C@]12C=CC(=O)C=C1CC[C@@H]1[C@@H]2C(=O)C[C@@]2(C)[C@H]1CC[C@]2(O)C(=O)CO,–,inactive,inactive,inactive,0.264,-0.65,inactive,inactive,inactive,–,inactive,–,–,–,–,–
Cc1noc(NS(=O)(=O)c2ccc(N)cc2)c1C,inactive,inactive,inactive,inactive,0.00688,-1.11,inactive,inactive,inactive,inactive,inactive,inactive,inactive,-20.7% and -0.198%,–,–
NNC(=O)c1ccncc1,–,inactive,inactive,inactive,0.877,0.113,inactive,inactive,inactive,inactive,inactive,inactive,–,–,inactive,–
CCOC(=O)c1ccc(OC(=O)CCCCCN=C(N)N)cc1,–,–,–,–,–,–,–,–,–,–,–,–,inactive,–,–,316 nM (active)
Cc1nnc(NS(=O)(=O)c2ccc(N)cc2)s1,inactive,inactive,inactive,inactive,-0.129,-0.508,inactive,inactive,inactive,inactive,inactive,inactive,–,–,–,–
